Compound activity as filed in PubChem BioAssay.
This is a sample that favours compounds with a hit; in the whole collection about 1.2% have one here.
EBV gp42 inh – EBV gp42 inhibition; Fluorescence polarization binding assay, mP read-out; inhibition, % (tested at 21.74 µM); 220,000 compounds, 0.42% hits; in the data active means inhibition above about 50%
Target sequence (Q1HVG2 whole entry, looked up): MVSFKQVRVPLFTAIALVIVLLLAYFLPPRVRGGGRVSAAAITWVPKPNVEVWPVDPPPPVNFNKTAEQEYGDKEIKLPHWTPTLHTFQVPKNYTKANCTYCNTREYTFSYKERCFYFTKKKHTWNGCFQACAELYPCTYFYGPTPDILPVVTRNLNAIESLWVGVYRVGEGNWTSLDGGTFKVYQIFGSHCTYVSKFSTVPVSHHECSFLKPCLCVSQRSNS
zVAD death inh – L929 zVAD cell death inhibition; L929 zVAD necroptosis rescue, ATP luminescence, 24 h; with zVAD 60 µM; viability rescue, % at 10 µM; 220,000 compounds, 0.38% hits; AID 1377;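 active means activation, scaled between plate controls, above about 75%, limit read from the data; inactive means activation under that limit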
TNF death inh – inhibitors of TNF-alpha induced necroptosis in Jurkat FADD-/- cells. activation (protection from cell death), % at 10 µM. Jurkat FADD-/- TNF necroptosis rescue, ATP luminescence, 24 h; 0 = TNF only, 100 = no-TNF cells. 220,000 compounds, 0.068% hits;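 active means activation, meaning protection from cell death, of at least 50% relative to plate controls; inactive means activation below 50%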;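 further: necroptosis triggered by 40 ng/mL TNF-alpha added together with compound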
eIF4E-4G inh – eIF4E/eIF4G interaction inhibition in translation initiation; P63073+Q04637; TR-FRET eIF4E-eIF4GI(517-606) binding, 2 h; inhibition, % at 21.7 µM; 220,000 compounds, 0.37% hits; AID 782;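 active means inhibition above about 30%, limit read from the data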
Numbers stand for hits; i = inactive; nt = no result shown; + = active, no number; [ ] = another dose, or the depositor's remark.

SMILES	EBV gp42 inh	zVAD death inh	TNF death inh	eIF4E-4G inh
Cc1nn(C)c(C)c1CN(C)C(=O)C1(C)CC1(Br)Br (stereo unspecified)	i	i	i	i
Cc1c(C(=O)Nc2ccc(F)cc2)cn2c(nc3ccccc32)c1C#N	i	i	i	i
O=C(NCc1ccccn1)C(=O)Nc1nc(C23CC4CC(CC(C4)C2)C3)cs1	i	i	i	i
O=C(CSc1nnc(SCc2ccccc2)s1)N/N=C/C=C/c1ccco1	68	i	i	i
CC(OC(=O)c1c2c(nc3ccccc13)/C(=C\c1ccc3c(c1)OCO3)CCC2)C(=O)Nc1ccc(S(N)(=O)=O)cc1 (stereo unspecified)	149	i	i	i
O=C(c1ccccc1F)N1CCCC(C(=O)N2CCc3ccccc3C2)C1 (stereo unspecified)	i	i	i	i
COc1ccc(CNC(=O)N[C@H](C(=O)O)C(C)C)cc1OC	i	i	i	i
COc1ccc(NC(=O)CC(CC(=O)O)c2cc(OC)c(OC)c(OC)c2)cc1 (stereo unspecified)	i	i	i	i
CC1(c2ccc3noc(-c4ccccc4)c3c2)OCCO1	i	i	i	i
O=[N+]([O-])c1ccc(-c2cnc[nH]2)cc1	i	i	i	i
O=C(CSc1ccc2nnc(-c3cccc(F)c3)n2n1)N1CCCc2ccccc21	i	i	i	i
CN(C)CCCN1C(=O)c2cccc3c(Br)ccc(c23)C1=O	77	i	i	i
CC(C)N1CC=C2C(C#N)=C(N)C(C#N)(C#N)C(c3ccccc3)C2C1 (stereo unspecified)	72	i	i	i
O=S(=O)(N/N=C/c1ccc2c(c1)OCCO2)c1ccccc1	i	i	i	i
CCOCCCNc1nc2c(C)cccn2c(=O)c1/C=C1\SC(=S)N(CC(C)C)C1=O	104.0	i	i	i
COc1ccc(CNC(=O)C(C)N2C(=O)COc3ccc(C)cc32)c(OC)c1 (stereo unspecified)	i	i	i	i
CC(=O)Nc1ccc2sc(C)nc2c1	i	i	i	64
COC(=O)C(Cc1ccccc1)NC(=S)NC(=O)c1ccccc1 (stereo unspecified)	i	i	i	i
COc1ccc(OC)c(/C=C2\SC(=S)N(Cc3cccnc3)C2=O)c1	142	i	i	i
Cc1cc([N+](=O)[O-])nn1CC(=O)N/N=C/c1ccc(O)cc1O	i	i	i	i
O=C(CSc1n[nH]c(=O)[nH]c1=O)Nc1ccc2c(c1)C(=O)c1ccccc1C2=O	64	i	i	i
COc1ccccc1Nc1nc2ccc(C)cc2cc1C#N	57	i	i	i
COc1ccc(NC(=O)CCl)cn1	71	i	i	i
FC(F)(F)c1cccc(OCC2CNC(=S)O2)c1 (stereo unspecified)	i	i	i	i
Cc1ccc(CN2CCSc3sccc3C2=O)cc1	i	i	83	i
SMILES	EBV gp42 inh	zVAD death inh	TNF death inh	eIF4E-4G inh
COc1ccccc1OCC(=O)N1CC2(C)CC1CC(C)(C)C2 (stereo unspecified)	i	i	i	i
O=C(CSc1nc2ncccc2[nH]1)c1ccc2c(c1)OCO2	i	i	i	i
O=C(COc1ccccc1Cl)c1ccc[nH]1	57	i	i	33
NC(=O)C1CCN(CC(=O)Nc2ccccc2N2CCOCC2)CC1	i	i	i	i
Cn1c(-c2ccc(C=O)s2)nc2c3ccccc3c3ccccc3c21	94	i	i	i
O=C(NCc1ccc2c(c1)OCO2)c1ccc2c(c1)OCO2	i	i	i	i
CSc1nc(=S)c2[nH]c(=S)[nH]c2[nH]1	i	i	i	i
CCN(CC)c1ccc(/C=C/C(=O)c2ccc(Br)cc2)cc1	+	i	i	i
Cc1ccc(Nc2nc(Oc3ccc(=O)[nH]n3)nc(N(C)C)n2)cc1	i	i	i	73.8
Cc1ccc(C(=O)CSc2ncnc3sc4c(c23)CCCC4)cc1	i	i	i	33
CC(=O)c1ccc(-c2nnc(CCC(=O)N(C)Cc3c(C)nc4ccccn34)o2)s1	i	i	i	i
c1ccc2oc(-c3ccc(Nc4nc(N5CCCC5)nc(N5CCOCC5)n4)cc3)nc2c1	i	i	i	i
Cc1cnc(NC(=O)C2(c3ccccc3)CC2)s1	i	i	63	i
CCCSCCCNC(=O)CC1Oc2ccccc2NC1=O (stereo unspecified)	68	i	i	i
Cc1ccc(SCc2cc(=O)[nH]c(/N=C(\N)Nc3ccc(C)c(C)c3)n2)cc1	i	i	i	49[fluorescence artefact?]
CN(C)c1ccc(C(=O)/C=C/c2ccc(Br)cc2)cc1	i	i	i	i
COC(=O)c1ccc(C)c(NC(=O)CCSc2ccccc2)c1	i	i	i	i
CCOC(=O)c1sc(=S)n(C)c1NC(=O)c1ccccc1C	i	i	i	i
O=C1CC(=O)N(Cc2ccco2)C(=S)N1	i	i	i	i
